Sampled rows, rich in hits. Any-hit rate of the full collection: about 12%.
Sfp PPTase inh: qHTS Assay for Inhibitors of Bacillus subtilis Sfp phosphopantetheinyl transferase (PPTase); 4'-phosphopantetheinyl transferase ffp (Bacillus subtilis), Q9F4F7; Biochemical Sfp PPTase activity, qHTS; Potency, µM, hits mostly inhibitors; 3.5% of 310,000 active;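 further: the enzyme is Sfp with the accession as filed and its product quenches rhodamine fluorescence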
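With Hepes-Na pH 7.6 buffer containing 10 mM MgCl2, Sfp (15 nM) modified BHQ-2-YbbR (12.5 uM) using rhodamine-CoA (5 uM). Two reads 30 minutes apart at 525/598 nm yielded each well's rate.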
G9a inh: qHTS Assay for Inhibitors of Histone Lysine Methyltransferase G9a; 8.8% of 350,000 active; Histone-lysine N-methyltransferase EHMT2 (Homo sapiens), Q96KQ7; Potency, µM (top dose mostly 102 µM), usual class: inhibitors; AID 504332, 2011; G9a H3K9 monomethylation, AlphaScreen, 2 h; further: nearly all actives have a fitted effect of over 75% in size
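Methyltransferase reactions run at room temperature for 2 h (20 nM enzyme, 500 nM biotin-H3K9 peptide, 20 uM SAM) after a 15 min compound preincubation; product detected by AlphaScreen beads and anti-H3K9me1 antibody.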
BAZ2B block: qHTS Assay for Inhibitors of BAZ2B; Bromodomain adjacent to zinc finger domain protein 2B (Homo sapiens), Q9UIF8; AlphaScreen BAZ2B-H3K14Ac peptide displacement; Potency, µM (top dose mostly 114 µM), most hits filed as inhibitors; 4.4% of 360,000 active; further: nearly all actives have a fitted effect of over 60% in size
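BAZ2B (50 nM) with biotin-H3(5-23)K14Ac peptide (50 nM) in PBS pH 7.4, 0.01% Tween-20, preformed 30 min, then compound 30 min at room temperature; top concentration 110uM. AlphaScreen streptavidin donor/nickel chelate acceptor beads (10 ug/mL final), 20 min dark, signal read.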
JMJD2A Tudor inh: qHTS Assay for Inhibitors of JMJD2A-Tudor Domain | AlphaScreen JMJD2A-Tudor / H3K4me3 peptide binding | Potency, µM (doses to about 114 µM), hits mostly inhibitors | 4.4% of 390,000 active; further: nearly all actives have a fitted effect of over 50% in size
TDP1 inh: qHTS Assay for Inhibitors of Tyrosyl-DNA Phosphodiesterase (TDP1); recombinant TDP1, AlphaScreen DNA substrate cleavage; Potency, µM (titrated, usually from 130 µM), hits mostly inhibitors; 0.28% of 350,000 active; AID 485290, 2010; further: nearly all actives have a fitted effect of over 40% in size
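Recombinant human Tdp1 (E. coli-expressed, 1 nM final) preincubated with compounds 15 min at room temperature, then 5'-biotin/3'-phosphotyrosine-FITC DNA substrate (15 nM final) added for 5 min. AlphaScreen beads (10 ug/ml final) added 10 min; cleavage lowers signal.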
HP1b chromo inh: HTS for Inhibitors of HP1-beta Chromodomain Interactions with Methylated Histone Tails. Chromobox protein homolog 1 (Homo sapiens), P83916. AlphaScreen HP1-beta / biotin-H3K9me3 peptide binding. Potency, µM (highest dose often 114 µM), most hits filed as inhibitors. 0.56% of 390,000 active; further: nearly all actives have a fitted effect of over 70% in size
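HP1-beta protein (50 nM final) preincubated 30 min at room temperature with biotinylated H3(1-18)K9me3 peptide (50 nM) in PBS pH 7.4, 0.01% Tween-20, then compound added for 30 min. AlphaScreen streptavidin donor/nickel chelate acceptor beads (10 ug/mL final), 30 min dark, luminescence read.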
Large screens that a line does not name were inactive; ! = not active in a repeat. The call rests on the fitted dose curve; in most records, active means well fitted curve in the direction sought with a large enough effect; inconclusive means small, poorly fitted or top-dose-only effect, or another doubt; inactive means no such curve, though single readings can be large; an effect the other way counts as inactive or inconclusive.

Cc1cccc(OCC(=O)N2CCN(Cc3ccc4c(c3)OCO4)CC2)c1	G9a inh 10µM, BAZ2B block 50.1µM, JMJD2A Tudor inh inconclusive, HP1b chromo inh inconclusive
O=[N+]([O-])c1cc2c(cc1CNCCc1ccc3c(c1)OCO3)OCO2	Sfp PPTase inh 50.1µM, G9a inh inconclusive, BAZ2B block 25.1µM, JMJD2A Tudor inh 1.12µM, HP1b chromo inh 39.8µM
C[C@@]12CC[C@H](O)C[C@@H]1CC[C@H]1[C@@H]2C[C@@H](O)[C@]2(C)[C@@H](C3=CC(=O)OC3)CC[C@]12O	none (no result: BAZ2B block, JMJD2A Tudor inh, HP1b chromo inh)
CC(=O)[C@H]1CC[C@H]2[C@@H]3CC[C@H]4C[C@](C)(O)CC[C@]4(C)[C@H]3CC[C@]12C	G9a inh 7.94µM! (no result: BAZ2B block, JMJD2A Tudor inh, TDP1 inh, HP1b chromo inh)
N#CC1=C(N)Oc2n[nH]c(-c3ccccc3)c2C1c1cccc(OC(=O)N2CCOCC2)c1 (stereo unspecified)	G9a inh inconclusive
Cc1ccc(OCC(=O)N2CCN(Cc3ccc4c(c3)OCO4)CC2)cc1C	BAZ2B block inconclusive
Cc1ccccc1CN1CCc2nc(N3CCN(c4ccccn4)CC3)ncc2C1	BAZ2B block inconclusive, JMJD2A Tudor inh 89µM (no result: Sfp PPTase inh)
CCCCc1ccc(NC(=O)c2ccc3c(c2)CCN3S(=O)(=O)CC)cc1	G9a inh inconclusive, BAZ2B block inconclusive, JMJD2A Tudor inh inconclusive (no result: Sfp PPTase inh)
CCOC(=O)c1c(C)c(P(=S)(N2CCOCC2)N2CCOCC2)n(C)c1C	Sfp PPTase inh 31.6µM, G9a inh 6.31µM, BAZ2B block inconclusive, HP1b chromo inh inconclusive
CCOC(=S)SSC(=S)OCC	Sfp PPTase inh 5.62µM, G9a inh inconclusive (no result: BAZ2B block, JMJD2A Tudor inh, HP1b chromo inh)
Clc1ccc(N2CC3CCC(C2)N3)nn1	G9a inh 23.8µM (no result: Sfp PPTase inh, BAZ2B block, JMJD2A Tudor inh, HP1b chromo inh)
COc1cc(C=C(C#N)C#N)cc(O)c1O	G9a inh 2.5µM (no result: Sfp PPTase inh, BAZ2B block, JMJD2A Tudor inh, HP1b chromo inh)
Cc1ccc(N=Nc2cc(C)ccc2N)cc1	BAZ2B block 7.94µM, JMJD2A Tudor inh inconclusive, HP1b chromo inh inconclusive (no result: G9a inh, TDP1 inh)
Cc1cccc(CNCCc2c[nH]c3ccccc23)c1	BAZ2B block 40µM, JMJD2A Tudor inh inconclusive (no result: G9a inh)
CN1CCc2nc(SCC(=O)OC(C)(C)C)c(C#N)cc2C1	G9a inh 50µM
C/C=C1/C[C@@H](C)[C@](O)(CO)C(=O)OCC2=CCN3CC[C@@H](OC1=O)C23 (stereo partly specified)	none (no result: G9a inh, BAZ2B block, JMJD2A Tudor inh, HP1b chromo inh)
CC(=O)N1N=C(c2c(O)n(C)c(=O)n(C)c2=O)CC1c1ccccc1 (stereo unspecified)	G9a inh 39.8µM
O=C1CCCCC1	none (no result: Sfp PPTase inh)
CCC(=NCCN1CCOCC1)c1c(O)n(-c2ccccc2C)c(=O)[nH]c1=O	G9a inh 28µM
O=C(COc1ccc(S(=O)(=O)N2CCCCC2)cc1)N1CCN(Cc2ccccc2)CC1	G9a inh 44.7µM
N#CC(C#N)=Cc1ccc(N2CCCC2)cc1	none
CCN1C(=O)NC(=O)/C(=C\c2ccc(N3CCOCC3)cc2OC)C1=O	none (no result: JMJD2A Tudor inh, HP1b chromo inh)
CCOc1ccc(NC(=O)CN(c2ccc(Cl)cc2C)S(=O)(=O)c2ccccc2)cc1	BAZ2B block inconclusive (no result: Sfp PPTase inh)
Brc1nc(-c2ccccc2)nc(-c2ccccc2)c1Br	none (no result: Sfp PPTase inh, G9a inh, BAZ2B block, TDP1 inh)
CC(C)C[C@H](NC(=O)[C@H](Cc1ccccc1)NC(=O)CNC(=O)[C@H](CS)N(C(=O)[C@@H](N)Cc1ccc(O)cc1)C(C)(C)C)C(=O)N([C@H](C(=O)O)[C@H](C)O)C(C)(C)C	none (no result: BAZ2B block, JMJD2A Tudor inh, HP1b chromo inh)
O=C(COc1ccc(Br)cc1)N1CCN(Cc2ccc3c(c2)OCO3)CC1	Sfp PPTase inh inconclusive, BAZ2B block 50.1µM, JMJD2A Tudor inh 8.91µM, HP1b chromo inh inconclusive (no result: G9a inh)
CN1C[C@H](C(=O)N[C@]2(C)O[C@@]3(O)C4CCCN4C(=O)[C@H](Cc4ccccc4)N3C2=O)C[C@@H]2c3cccc4[nH]cc(c34)C[C@H]21 (stereo partly specified)	none (no result: BAZ2B block, JMJD2A Tudor inh, HP1b chromo inh)
CCCCn1c(O)c(C=NCCN2CCCCC2)c(=O)[nH]c1=O	G9a inh 79µM
COC(=O)C12CC3=C[C@H](CC3=O)Cc3ccccc3[C@@H]1CNC2=O (stereo partly specified)	none (no result: G9a inh, BAZ2B block, JMJD2A Tudor inh, HP1b chromo inh)
CO/C1=C\C(C)=C\[C@@H](C)[C@@H](O)[C@@H](C)C/C(C)=C/C=C/[C@H](OC)[C@@H]([C@@H](C)[C@@H](O)[C@H](C)[C@@]2(O)C[C@@H](O)[C@H](C)C(C(C)C)O2)OC1=O (stereo partly specified)	none (no result: G9a inh, BAZ2B block, JMJD2A Tudor inh, HP1b chromo inh)
O=C(COc1ccc(S(=O)(=O)N2CCOCC2)cc1)N1CCN(Cc2ccc3c(c2)OCO3)CC1	none
O=C(COc1ccc(Br)cc1)N1CCN(Cc2ccncc2)CC1	G9a inh 17.8µM, JMJD2A Tudor inh 1µM, HP1b chromo inh inconclusive

Bioassay records: PubChem, National Center for Advancing Translational Sciences (NCATS)
